In the supplement of paper PMC10338343:
± gives the standard deviation.

What follows are sequences tested on MILI (PIWIL2) piRISC loaded with L1MC piRNA (26 nt) (assay: pre-steady-state target cleavage rate (min^-1); guide: L1MC piRNA 5'p-UAACUAAAUACUAUGCAAGCUGUAGG; MIWI and MILI are mouse PIWI proteins and EfPiwi is from a freshwater sponge; tags in brackets are library labels; higher = faster piRNA-guided slicing of the target). Conditions: auxiliary factor: none (no GTSF1).
How it was run: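 Active affinity-purified piRISC carrying one synthetic guide (1 nM) was mixed with a transcribed, DNA-blocked target RNA library […] in HEPES–potassium acetate buffer at 33 °C for 0–8 or 0–960 min, with or without 500 nM GTSF1 partner protein. Uncleaved targets were then sequenced and normalised to depth and to weakly complementary targets. Three trials were pooled, and k3 was capped at 0.0001 min^-1. A burst-and-steady-state fit was applied to obtain the pre-steady-state cleavage rate.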
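Further: 1 nM active piRISC with 0.1 nM target library at 33 °C single turnover.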

pre-steady-state target cleavage rate, 0.00364 ± 0.0031:
UCCUGGAUGUCGUUGCAUAGUUAUUAGUUA

pre-steady-state target cleavage rate, < 0.0001:
UCCUGGAUGUCGAACCAUAGUAAUUUGUUA
UCCUGGAUGUCGAACGUAUCUAUUUAGUCUA
UCCUGGAUGUCGAACGUACGUAUUUAGUUA
UCCUGGAUGUCGAACGUAUCUAUAAAGUUA
UCCUGGAUGUCGAACGUAAGUAUUUAGUAUA
